An excerpt weighted towards active compounds, which were near 3.6% of everything screened.
TSHR agonist – TSH receptor (human) agonism | P16473 | Potency, µM (series often up to 57.1 µM), for inactives: top-dose activation, hits mostly activators | actives 0.48% (n = 73,000) | HEK293-CNG-TSHR cells (CNG channel as cAMP sensor), membrane potential dye, cAMP | AID 926; active means well fitted activation curve with a large enough effect in the main read-out, with a control signal flat, not every such curve was filed as active; inconclusive means small, poorly fitted or top-dose-only effect, or a change in a side signal; inactive means no such curve, though single readings can be large or run the other way; % of control where 0% means no effect;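 further: the control signal comes from parental cells without the receptor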
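cAMP rise detected as CNG-channel membrane depolarization by fluorescent dye (emission 590 nm), 30 min after compound, following 60 min dye loading containing 100 uM RO 20-1724 at room temperature. Cells: TSHR/CNG HEK 293, with parental CNG HEK 293 as control.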
IkB signaling – suppresses IkB signaling in ABC-DLBCL reporter cells; AID 445; ABC-DLBCL IkBa-CBG/CBR dual luciferase ratio, 4 h; response scale: scaled: untreated 0%, proteasome inhibitor 100%; Potency, µM (titrated, usually from 57.1 µM), without a hit: top-dose IkBa stabilization activation; actives 0.04% (n = 110,000); active means well fitted curve in the direction sought with a large enough effect in the signal ratio, not every such curve was filed as active; inconclusive means small, poorly fitted or top-dose-only effect, or a change in a side signal; the % refers to the signal ratio;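 further: the direction sought is a rising ratio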
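Curves were fitted separately to fusion (green), unfused (red) and ratio luminescence, then classed by r2, magnitude and activity. Cells: OCI-Ly3, 4 h compound plus doxycycline at 37C; 10 uM MG-132 defined full response.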
HEK293 cAMP cs – raises cAMP in parental HEK293 cells, TSHR agonist counter-screen; AID 938; actives 2.5% (n = 73,000); parental HEK293 CNG cAMP sensor, membrane potential fluorescence; Potency, µM (highest dose often 57.1 µM), without a hit: top-dose activation, most hits filed as activators; further: % of control where 0% means no effect; nearly all actives have a fitted effect of over 55% in size
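Parental HEK 293 cells stably expressing a cAMP-gated CNG channel were loaded with membrane potential dye containing 100 uM RO 20-1724 for 60 min. Compound added for 30 min; depolarization read as fluorescence intensity at 590 nm.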
ERK AVP block – inhibitors of vasopressin-stimulated ERK signaling pathway. actives 0.99% (n = 72,000). Potency, µM (titrated, usually from 57.5 µM), without a hit: at the highest dose activity, negative = inhibition, actives largely listed as inhibitors. HEK293-V1b, vasopressin-stimulated pERK AlphaScreen; further: on the % scale 0 is the no-effect control and ±100 the full control effect; nearly all actives have a fitted effect of over 55% in size
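V1b-HEK293 cells; cpd 30 min 37C; 25 nM vasopressin 5 min; lyse 10 min; AlphaScreen beads 5 hr RT. Normalized to DMSO basal and 25 nM vasopressin; AC50 by Hill fit.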
CRE-bla Fsk – modulators of forskolin-stimulated CRE signaling in CHO cells; CHO CRE-bla reporter (cAMP response element driving beta-lactamase), forskolin EC10, beta-lactamase ratio; Potency, µM (highest dose often 38.2 µM), for inactives: at the top dose activity change, negative = inhibition, hits mostly activators; actives 2.5% (n = 71,000); AID 662; active means well fitted activation curve with a large enough effect in the signal ratio, with a control signal flat, not every such curve was filed as active; inconclusive means small, poorly fitted or top-dose-only effect, or effect the other way, or a change in a side signal; the % refers to the signal ratio; further: % of control where 0% means no effect
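CHO CRE-bla cells, overnight plating in Opti-MEM with 0.5% dialyzed FBS; cpd titration + EC10 NKH 477, 3 h 37 °C; CCF4 2 h RT; ex 405/em 460 vs 530 ratio → %Activity, AC50.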
Numbers without * were called inactive; [ ] = dose if it differs, or a comment. Unless noted, the call rests on the fitted dose curve; in most records, active means well fitted curve in the direction sought with a large enough effect; inconclusive means small, poorly fitted or top-dose-only effect, or another doubt; inactive means no such curve, though single readings can be large; an effect the other way counts as inactive or inconclusive. Potency means the concentration at half of the fitted maximal effect.

How did CN(C)c1ccc(-n2cc3c(=O)n(C)c(=O)n(C)c3c2)cc1 do in these assays?
TSHR agonist: -10%; IkB signaling: -1%; HEK293 cAMP cs: -3%; ERK AVP block: inconclusive; CRE-bla Fsk: inconclusive

Results for COc1ccc(-c2cc(-c3ccccc3)nc(N3CCCC3)n2)cc1OC ?
TSHR agonist: 3.2µM*; IkB signaling: 5%; HEK293 cAMP cs: 11%[11.4 µM]; ERK AVP block: 30%; CRE-bla Fsk: 3.2µM*

What do the screens show for `CC[C@]1(O)C[C@H]2CN(CCc3c([nH]c4ccccc34)[C@](C(=O)OC)(c3cc4c(cc3OC)N(C)[C@@H]3[C@](O)(C(=O)OC)[C@H](OC(C)=O)[C@]5(CC)C=CCN6CC[C@]43[C@@H]65)C2)C1`?
IkB signaling: 0.79µM*; HEK293 cAMP cs: 8%; ERK AVP block: inconclusive; CRE-bla Fsk: 0.63µM*

Results for Cc1cccc(OCc2nc(C#N)c(NCc3ccc4c(c3)OCO4)o2)c1 ?
TSHR agonist: inconclusive; IkB signaling: inconclusive; HEK293 cAMP cs: 16µM*; ERK AVP block: -13%; CRE-bla Fsk: 7%

How did Cc1ccc(NC(=O)C2CCC(CNS(=O)(=O)c3ccc4c(c3)C(C)(C)C(=O)N4C)CC2)cc1 (stereo unspecified) do in these assays?
IkB signaling: -1%

Results for CCn1c2ccccc2c2nnc(SCCN3CCCCC3)nc21 ?
IkB signaling: -4%

What do the screens show for `CC(=O)N1CCN(C(=O)C(=O)Nc2c3c(nn2-c2ccc(Cl)cc2)CSC3)CC1`?
IkB signaling: 0%

How did COCCCn1c(=NC(=O)c2ccncc2)c(C#N)cc2c(=O)n3cccc(C)c3nc21 do in these assays?
TSHR agonist: 0%; HEK293 cAMP cs: -3%

How did COc1ccc(-c2nc3cnc(N4CCN(C)CC4)nc3n(C3CC3)c2=O)cc1 do in these assays?
TSHR agonist: inconclusive; IkB signaling: 3%[11.4 µM]; HEK293 cAMP cs: inconclusive; ERK AVP block: 5%; CRE-bla Fsk: inconclusive

What do the screens show for `C/C=C/Cn1c(SCc2ccc(Cl)cc2)nc2c1c(=O)[nH]c(=O)n2C`?
TSHR agonist: inconclusive; IkB signaling: inconclusive; HEK293 cAMP cs: 25µM*; ERK AVP block: 11%; CRE-bla Fsk: 2µM*

Results for O=C(CSCc1nc2ccccc2[nH]1)N1CCN(c2cccc(Cl)c2)CC1 ?
TSHR agonist: inconclusive; IkB signaling: inconclusive; HEK293 cAMP cs: inconclusive; ERK AVP block: 25µM*; CRE-bla Fsk: -25%

What do the screens show for `NC1=NCCN1CC(=O)O`?
ERK AVP block: 0%

What do the screens show for `CC(=O)c1c(C(C)=O)c(C)n(NC(=O)c2cccnc2)c1C`?
TSHR agonist: inconclusive; IkB signaling: inconclusive; HEK293 cAMP cs: 4µM*; ERK AVP block: inconclusive; CRE-bla Fsk: inconclusive

How did CC(=O)c1cc2c(cc1NC(=O)c1cc(C)nn1-c1ccccc1)OCO2 do in these assays?
TSHR agonist: inconclusive; IkB signaling: -3%; HEK293 cAMP cs: inconclusive; ERK AVP block: 8%; CRE-bla Fsk: 7.9µM*

What do the screens show for `Cc1ccc(C2c3[nH]c4ccccc4c3CCN2C(=O)CCC2CCCC2)cc1` (stereo unspecified)?
IkB signaling: 0%

What do the screens show for `O=S(=O)(NCCc1cn2ccccc2n1)c1ccc(F)c(C(F)(F)F)c1`?
TSHR agonist: -7%; IkB signaling: 1%; HEK293 cAMP cs: 5%; CRE-bla Fsk: inconclusive

What do the screens show for `Cc1cc(NC(=O)CSc2nc3sc4c(c3c(=O)n2C)CCCC4)no1`?
TSHR agonist: 10%; IkB signaling: 1%; HEK293 cAMP cs: -9%; ERK AVP block: -5%; CRE-bla Fsk: -1%

What do the screens show for `Cc1ccc(CN(Cc2cc3cc(C)ccc3[nH]c2=O)C(=O)N2CCOCC2)cc1`?
TSHR agonist: 16%; IkB signaling: 0%; HEK293 cAMP cs: 17%; ERK AVP block: -1%; CRE-bla Fsk: 1%

How did CCOC(=O)c1cccc(NC(=O)CSc2nc3cccnc3n2C)c1 do in these assays?
TSHR agonist: inconclusive; IkB signaling: inconclusive; HEK293 cAMP cs: inconclusive; ERK AVP block: 25µM*; CRE-bla Fsk: 26%

Compound activity from PubChem BioAssay.
